Measurements as given in PubChem BioAssay (NCATS).
Inconclusive results are not listed. The source made the active and inactive calls. The call rests on the fitted dose curve; in most records, active means well fitted inhibition curve with a large enough effect; inconclusive means small, poorly fitted or top-dose-only effect; inactive means no such curve, though single readings can be large or run the other way.

assay: Counterscreen qHTS for small molecule stabilizers of the endoplasmic reticulum resident proteome: GLuc-NoTag assay (AID 1508627); settings: Gaussia luciferase NoTag secretion counterscreen, luminescence, thapsigargin 100 nM for final 4 h; series mostly up to 76.4 µM; activity change, negative = inhibition: at the top concentration;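 on activity change, negative = inhibition: 0% = thapsigargin alone and -100% = DMSO vehicle control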
In short: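 Secreted GLuc lacking the SERCaMP modification is measured in SH-SY5Y cells exposed to compound for 19 h and then to thapsigargin (100 nM, 4 h) to deplete ER calcium; hits retested at 11 concentrations, up to 76.6 uM.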
Potency means the concentration at half of the fitted maximal effect.

SMILES | activity change, negative = inhibition | Potency
CN1CCC[C@H]1CCO[C@](C)(c1ccccc1)c1ccc(Cl)cc1 | -18.4% (inactive) | –
CC(C)C[C@H](NC(=O)c1cc2ccccc2s1)C(=O)N1CCN(C(=O)[C@H](CO)NS(=O)(=O)c2ccc(Cl)cc2Cl)CC1 | – | 44.7 µM (active)
CC(C)=CCCC(C)=CCCC(C)=CCCC(C)=CCCC(C)=CCCC(C)=CCCC(C)=CCCC(C)=CCCC(C)=CCO | 29.7% (inactive) | –
NS(=O)(=O)c1cc(Cl)c(Cl)c(S(N)(=O)=O)c1 | 12.1% (inactive) | –
Cc1cc2nc3c(=O)[nH]c(=O)nc-3n(CC(O)C(O)C(O)CO)c2cc1C (centres undefined) | 6.59% (inactive) | –

assay: Confirmatory qHTS for small molecule stabilizers of the endoplasmic reticulum resident proteome: Secreted ER Calcium Modulated Protein (SERCaMP) assay (AID 1508628); settings: SERCaMP secreted luciferase ER calcium/proteostasis reporter; series mostly up to 76.3 µM; activity change, negative = decrease: at the top concentration; further: nearly all actives have a fitted effect of over 40% in size;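 on activity change, negative = decrease: SH-SY5Y cells given compound 16 h then thapsigargin 100 nM for 4 h; on the % scale 0 is the no-effect control and ±100 the full control effect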
In short: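 GLuc-SERCaMP-expressing SH-SY5Y cells, pretreated 16 h with compound, are challenged with thapsigargin to empty ER calcium stores; after 4 h, coelenterazine is added directly to the medium and luminescence is imaged.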

SMILES | Potency | activity change, negative = decrease
CC(C)C[C@H](NC(=O)c1cc2ccccc2s1)C(=O)N1CCN(C(=O)[C@H](CO)NS(=O)(=O)c2ccc(Cl)cc2Cl)CC1 | 15.8 µM (active) | –
CC(C)=CCCC(C)=CCCC(C)=CCCC(C)=CCCC(C)=CCCC(C)=CCCC(C)=CCCC(C)=CCCC(C)=CCO | – | 22.4% (inactive)
NS(=O)(=O)c1cc(Cl)c(Cl)c(S(N)(=O)=O)c1 | – | 20.2% (inactive)
CN(C(Cc1ccc(OS(=O)(=O)c2cccc3cnccc23)cc1)C(=O)N1CCN(c2ccccc2)CC1)S(=O)(=O)c1cccc2cnccc12 (centres undefined) | – | 1.16% (inactive)
